We go through 40 sequences from the OligoGym collection.
Note: reference of the scale not given here.

The target of one assay is GPR176. The assay is described as follows: pooled miR-30 sensor sort-seq; sequence = guide strand. The conditions noted are these: shRNA.
TTGCTGTTTCGGGTCTCTGAGA showed a sensor-assay potency score (higher = more potent) of -1.55.
The same measure, in the same setting: for TTGGTTACTGCAAACACAGGGA the value was 0.111.
For the sequence TATGATGACCTTCTTCTTCTGG, the sensor-assay potency score (higher = more potent) is 0.194.
The sequence TTTTTAATGAACCTGTTGGTGA registered a sensor-assay potency score (higher = more potent) of -0.59.
Sequence AAAAATTTGACGACCTTGCAGA registered a sensor-assay potency score (higher = more potent) of -0.383.

Another assay has as its target GPR20. The assay is described as above. The following applies: shRNA.
The sequence TAGACCACGAGGCTCGTGTGGT returned a sensor-assay potency score (higher = more potent) of -1.11.
The sequence TTGATGGTGTAGATGACTGAGG yielded a sensor-assay potency score (higher = more potent) of -1.03.
In turn, TAGCGGTCCACGCAGATGCAGG gave a sensor-assay potency score (higher = more potent) of -1.47.
AAACACGCTGATGACCAGCAGG yielded a sensor-assay potency score (higher = more potent) of -1.04.
Same read-out and setting: the same measure for TAGATCGGTCACCACCAGGTTG: -0.8; for TGGTGTAGATGACTGAGGGTGT: -0.513; for ATGGTGTAGATGACTGAGGGTG: -1.26.
The same measure, in the same setting: for TACCAGTAGATCGGTCACCACC the value was -1.53; for TTGGAGCTCCTGTGCATGCTGA, -0.983.
Turning to TAGACGATGGGGTCCATGCAGC, the sensor-assay potency score (higher = more potent) is -0.856.
Still for that read-out and setting: for TAGTACACAGCGAAGCGCGTGG the value was 0.127; for TGCATGTTGAGGAAGTAACCGA, -0.614.

In a further assay the target is GPR35. The description is as above. The conditions noted are these: shRNA.
For ATGTAGTAGTAGCAGATGGCGT, the sensor-assay potency score (higher = more potent) is -1.53.
For the sequence TAGGCGTAGAAGCCCAGCTTGA, the sensor-assay potency score (higher = more potent) was -1.67.
The sequence TTGGCATCTGAGAGCTTGCTGG came in with a sensor-assay potency score (higher = more potent) of -1.04.
Take TGTAGTAGTAGCAGATGGCGTC: the sensor-assay potency score (higher = more potent) is 0.146.
On to TTTTGTGGGCCTTAGCACTGGG, for which the sensor-assay potency score (higher = more potent) was -0.0303.
As to TAGAAGCCCAGCTTGATCGCTG, the sensor-assay potency score (higher = more potent) turned out to be 0.371.
TAGCAGATGGCGTCCAGGCAGC gave a sensor-assay potency score (higher = more potent) of -1.38.
Still for that read-out and setting: for TTTGTGGGCCTTAGCACTGGGA the value was -1.13; for TGGAGTTGAAATTGTGCCGGGT, 0.0323.
Turning to TTGCTGGTTATGTACAGGGCGC, the sensor-assay potency score (higher = more potent) was -1.43.
Sequence ATGGAGTTGAAATTGTGCCGGG showed a sensor-assay potency score (higher = more potent) of -0.394.
On to TTGGCCATGTAGTAGTAGCAGA, for which the sensor-assay potency score (higher = more potent) was -0.948.

A further assay has as its target GPR3. Described as above. The conditions noted are these: shRNA.
TAGCTCAGAAATTCAAACGTAA: the sensor-assay potency score (higher = more potent) amounted to 0.128.
For TAAATAGACACTGTCTTTGTAT, the sensor-assay potency score (higher = more potent) came to 0.00652.
On the same count and under the same terms, the same measure for TATATGTGCATATATAATCTTT: -0.621.
TAGGGATCTGAACAGAACCTTG returned a sensor-assay potency score (higher = more potent) of -1.54.
TTGTACAGAGAAAGGTAGCGGT registered a sensor-assay potency score (higher = more potent) of 0.0257.
Take TCTGAGTAGAACACTGACCACC: the sensor-assay potency score (higher = more potent) is -0.825.
Turning to TAGAGCTGCAGCATGATGCCAA, the sensor-assay potency score (higher = more potent) was -0.00504.
For the sequence TAGAACTCCAGAACCAGCTGGG, the sensor-assay potency score (higher = more potent) was 0.254.
As for TAGACAGTGAAGGGCAACCAGC, the sensor-assay potency score (higher = more potent) was -1.54.
TGACTAATCTCTCTGACTCTTT came in with a sensor-assay potency score (higher = more potent) of -0.512.
Same read-out and setting: the same measure for TTGGAAGAGGAACAGCAGCAGC: -1.16.
